Structures are written as SMILES. Records with an inconclusive call do not appear. A number with no mark means an inactive call. Activity calls are given as the source filed them. The call rests on the fitted dose curve; in most records, active means well fitted cell-killing curve with a large enough effect in the repeat runs; inconclusive means weak or mixed curves, or effect the other way; inactive means no such curve, though single readings can be large or run the other way.
On the % scale 0 is the no-effect control and ±100 the full control effect; potency means the concentration at half of the fitted maximal effect.

The test is described as follows: qHTS assay to identify small molecule agonists of the RXR signaling pathway - cell viability counter screen (AID 1159529). Further: nearly all actives have a fitted effect of over 50% in size. As to conditions: RXR-alpha-bla HEK293T viability, CellTiter-Glo, 16 h; series mostly up to 76.8 µM; activity change, negative = cytotoxicity: at the top concentration. An outline of the steps: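 Compounds dissolved in DMSO were pinned onto HEK 293T cells carrying a beta-lactamase reporter under RXR-alpha control and incubated 16 hr. Cytotoxicity was then quantified by CellTiter-Glo luminescence.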
Regarding `COc1ccc2c(c1OC)C(=O)O[C@@H]2[C@H]1c2cc3c(cc2CCN1C)OCO3`, the “activity change, negative = cytotoxicity” value is -9.72%.
As for `CC(Cc1ccc(OCC(=O)O)cc1)NCC(O)c1csc(C(F)(F)F)n1` (centres undefined), the “activity change, negative = cytotoxicity” value is 9.64%.
Turning to `Nc1ccc(Cl)cc1C(=O)c1ccccc1F`, the “activity change, negative = cytotoxicity” value is -27.9% [at 35.3 µM].
In the case of `O=c1c2ccccc2c(=O)c2c1cc(Cl)c1[nH]c3c([nH]c12)c(Cl)cc1c(=O)c2ccccc2c(=O)c13`, the “activity change, negative = cytotoxicity” value is 14.9%.
Take `CCc1cccc(C)c1N(C(=O)CCl)[C@@H](C)COC`: the “activity change, negative = cytotoxicity” value was -33.2%.
The same measure, in the same setting: with `COP(=O)(OC)O/C(=C\Cl)c1cc(Cl)c(Cl)cc1Cl` the figure was -14.5%.
Regarding `C=Cc1cccc(CCl)c1`, the “activity change, negative = cytotoxicity” value is 9.69% [at 200 µM].
Regarding `CNC(C)(C)Cc1ccccc1`, the “activity change, negative = cytotoxicity” value is -2.69% [at 35.3 µM].
In the case of `CCC(C)Br` (centres undefined), the “activity change, negative = cytotoxicity” value was 2.8%.
Same read-out and setting: with `OCC(Br)CBr` (centres undefined) the figure was 0.402%.
With `ClC1=C(Cl)[C@]2(Cl)[C@H]3[C@H]([C@@H]4C=C[C@H]3C4)[C@@]1(Cl)C2(Cl)Cl`, the Potency was 49 µM (active).
For `CCOP(=S)(OCC)SC(CCl)N1C(=O)c2ccccc2C1=O` (centres undefined), the “activity change, negative = cytotoxicity” value was -2.48%.
Still for that read-out and setting: next, `Oc1ccc(Cl)c(Cl)c1`: -27.5%.
`COC(=O)C(C)N(C(=O)c1ccco1)c1c(C)cccc1C` (centres undefined): the “activity change, negative = cytotoxicity” value was 0.909%.
Still for that read-out and setting: with `COP(=S)(NC(C)C)Oc1ccc(C)cc1[N+](=O)[O-]` (centres undefined) the figure was 5.48%; with `Clc1ccc(C(Cl)(Cl)Cl)cc1Cl`, -17%; with `Cc1ccc(C)c2ccccc12`, 8.96%.
As to `COc1cnc(OC)n2nc(NS(=O)(=O)c3c(OCC(F)F)cccc3C(F)(F)F)nc12`, the “activity change, negative = cytotoxicity” value is 11.3%.
`CC(O)C(=O)[O][Hg][c]1ccccc1` (centres undefined): the Potency was 1.95 µM (active).
For `CCCCCON=O`, the “activity change, negative = cytotoxicity” value was 13.4%.
For `CNC(=O)/C=C(\C)OP(=O)(OC)OC`, the “activity change, negative = cytotoxicity” value is 2.23%.
Turning to `CC(C)N(C(=O)SC/C(Cl)=C/Cl)C(C)C`, the “activity change, negative = cytotoxicity” value is -3.18%.
On the same count and under the same terms, next, `CC[N+]1(CC)CCC(OC(=O)C(O)(c2ccccc2)c2ccccc2)C1` (centres undefined): 3.79% [at 35.3 µM].
`[O]=[Cr](=[O])([OH])[O][Cr](=[O])(=[O])[OH]`: the Potency was 0.0027 µM (active).
In the case of `C[C@@H]1CC2=CC(=O)CC[C@@H]2[C@H]2CC[C@@]3(C)[C@@H](CC[C@]3(C)O)[C@@H]21`, the “activity change, negative = cytotoxicity” value is 10% [at 35.3 µM].
Turning to `CCCCc1ccccc1`, the “activity change, negative = cytotoxicity” value was 10.5%.
Still for that read-out and setting: with `CC(=O)C(Cl)C(=O)N(C)C` (centres undefined) the figure was -3.27%; with `Clc1ccc(C2(Cn3cncn3)OCCO2)c(Cl)c1`, -1.85%.
`CCC1COC(Cn2cncn2)(c2ccc(Cl)cc2Cl)O1` (centres undefined): the “activity change, negative = cytotoxicity” value was -16.7%.
With `COc1c2c(cc3c1OCO3)CCN(C)C2`, the “activity change, negative = cytotoxicity” value is 0.0182% [at 35.3 µM].
Take `CNC(=O)Oc1cc(C)cc(C(C)C)c1`: the “activity change, negative = cytotoxicity” value is -19.8%.
As to `CSC(C)(C)/C=N/O`, the “activity change, negative = cytotoxicity” value is 0.854%.
Take `Nc1cc(Cl)ccc1Cl`: the “activity change, negative = cytotoxicity” value is -1.59%.
Consider `C=CCBr`, for which the “activity change, negative = cytotoxicity” value is 8.01%.
Consider `CC[C@H](C)[C@H]1O[C@]2(C=C[C@@H]1C)C[C@@H]1C[C@@H](C/C=C(\C)[C@@H](O[C@H]3C[C@H](OC)[C@@H](O[C@H]4C[C@H](OC)[C@@H](NC)[C@H](C)O4)[C@H](C)O3)[C@@H](C)/C=C/C=C3\CO[C@@H]4[C@H](O)C(C)=C[C@@H](C(=O)O1)[C@]34O)O2`, for which the Potency is 4.36 µM (active).
As for `N#CCCl`, the Potency was 9.08 µM (active).
For `c1cc[n+]2c(c1)-c1cccc[n+]1CC2`, the “activity change, negative = cytotoxicity” value was 3.63% [at 35.3 µM].
Turning to `CN=C=O`, the “activity change, negative = cytotoxicity” value is -8.77%.
`O=C1C[C@@H]2OCC=C3CN4CC[C@]56c7ccccc7N1[C@H]5[C@H]2[C@H]3C[C@H]46`: the “activity change, negative = cytotoxicity” value is -11% [at 35.3 µM].
